PubChem BioAssay AID1159580 (chemical genetic matrix, 2015)
Screen size: about 5,500 compounds; about 2,000 (36%) were called active. Another 18% or so got no clear call; they are omitted. Cut-off read from the data, not from the text of the source: active = normalized growth mostly below about 0.91 (no sharp cut-off); inconclusive = no clear call, values can overlap the other calls; inactive = mostly above about 0.92. This is one part of the list.

Experiment: chemical genetic growth profiling, strain panel (AID 1159580);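 note: tested at 20 µM; growth read once vehicle control cultures reached saturation at 30 °C; 1 = growth at the plate median or of vehicle wells; lower values mean less growth of the strain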
Settings: S. cerevisiae deletion strains, growth OD
[1] = locus YAR019C, strain CDC15, hits give low values
[2] = locus YBL105C, strain PKC1, hits give low values
[3] = locus YBR135W, strain CKS1, hits give low values
[4] = locus YBR136W, strain MEC1, hits give low values
[5] = locus YDL017W, strain CDC7, hits give low values
[6] = locus YDL101C, strain DUN1, hits give low values
[7] = locus YDL214C, strain PRR2, hits give low values
[8] = locus YDR052C, strain DBF4, hits give low values
[9] = locus YDR054C, strain cdc34, hits give low values
[10] = locus YDR226W, strain ADK1, hits give low values
[11] = locus YDR477W, strain SNF1, hits give low values
[12] = locus YER123W, strain YCK3, hits give low values
[13] = locus YER133W, strain GLC7, hits give low values
[14] = locus YFL029C, strain CAK1, hits give low values
[15] = locus YFR003C, strain YPI1, hits give low values
[16] = locus YFR019W, strain FAB1, hits give low values
[17] = locus YFR028C, strain CDC14, hits give low values
[18] = locus YGR040W, strain KSS1, hits give low values
[19] = locus YGR052W, strain FMP48, hits give low values
[20] = locus YGR092W, strain DBF2, hits give low values
[21] = locus YHR030C, strain SLT2, hits give low values
[22] = locus YHR079C, strain IRE1, hits give low values
[23] = locus YHR082C, strain KSP1, hits give low values
[24] = locus YHR205W, strain SCH9, hits give low values
[25] = locus YIL147C, strain SLN1, hits give low values
[26] = locus YJL095W, strain BCK1, hits give low values
[27] = locus YJL157C, strain FAR1, hits give low values
[28] = locus YJR066W, strain TOR1 (second series), hits give low values
[29] = locus YJR066W, strain TOR1, hits give low values
[30] = locus YKL048C, strain ELM1, hits give low values
[31] = locus YKL067W, strain YNK1, hits give low values
[32] = locus YKL101W, strain HSL1, hits give low values
[33] = locus YKL193C, strain SDS22, hits give low values
[34] = locus YKL203C, strain TOR2, hits give low values
[35] = locus YLR113W, strain HOG1, hits give low values
[36] = locus YLR133W, strain CKI1, hits give low values
[37] = locus YLR403W, strain SFP1, hits give low values
[38] = locus YML070W, strain DAK1, hits give low values
[39] = locus YMR001C, strain CDC5, hits give low values
[40] = locus YMR205C, strain PFK2 (second series), hits give low values
[41] = locus YMR277W, strain FCP1, hits give low values
[42] = locus YNL006W, strain LST8, hits give low values
[43] = locus YNL020C, strain ARK1, hits give low values
[44] = locus YNL183C, strain NPR1, hits give low values
[45] = locus YNL222W, strain SSU72, hits give low values
[46] = locus YNL307C, strain MCK1 (second series), hits give low values
[47] = locus YOL078W, strain AVO1, hits give low values
[48] = locus YOL136C, strain PFK27, hits give low values
[49] = locus YOR061W, strain CKA2, hits give low values
[50] = locus YOR119C, strain RIO1, hits give low values
[51] = locus YOR231W, strain MKK1, hits give low values
[52] = locus YOR329C, strain SCD5, hits give low values
[53] = locus YPL031C, strain PHO85, hits give low values
[54] = locus YPL153C, strain RAD53, hits give low values
[55] = locus YPL204W, strain HRR25, hits give low values
[56] = locus YPL209C, strain IPL1, hits give low values
[57] = locus YPL256C, strain CLN2, hits give low values
[58] = locus YPR025C, strain CCL1, hits give low values
[59] = locus YPR106W, strain ISR1, hits give low values
[60] = strain NNK1, hits give low values
[61] = strain TSCII, hits give low values

Measured: normalized growth

CCCN(CC1CC1)c1nc(C)nc(Nc2c(Cl)cc(Cl)cc2Cl)c1Cl
inactive: locus YAL013W, strain DEP1, hits give low values 1.02 | locus YAL040C, strain CLN3, hits give low values 1.06 | locus YCL061C, strain MRC1 (second series), hits give low values 1 | locus YDR150W, strain NUM1, hits give low values 1.01 | locus YDR363W, strain ESC2, hits give low values 0.999 | locus YER002W, strain NOP16, hits give low values 1.05 | locus YJR075W, strain HOC1, hits give low values 1.01 | locus YMR263W, strain SAP30, hits give low values 1.01 | locus YMR307W, strain GAS1, hits give low values 1 | locus YNL153C, strain GIM3, hits give low values 1.06 | locus YNL224C, strain SQS1, hits give low values 1.05
active: locus YNL197C, strain WHI3, hits give low values 1.13 [resistant] | locus YOR083W, strain WHI5 (second series), hits give low values 1.18 [resistant]

COC(=O)/C=C1/OC(c2ccc(OC)cc2)=CC1=O
inactive: [5] 0.968 | [8] 0.981 | [10] 0.923 | [15] 0.98 | [25] 0.978 | [42] 0.989 | [52] 0.988
active: [1] 0.283 | [2] 0.594 | [3] 0.428 | [4] 0.671 | [6] 0.447 | [7] 0.105 | [9] 0.464 | [11] 0.101 | [12] 0.102 | [13] 0.0947 | [14] 0.177 | [16] 0.099 | [17] 0.433 | [18] 0.108 | [19] 0.125 | [20] 0.154 | [21] 0.14 | [22] 0.29 | [23] 0.143 | [24] 0.0277 | [26] 0.124 | [27] 0.121 | [28] 0.102 | [29] 0.15 | [30] 0.402 | [31] 0.0947 | [32] 0.156 | [33] 0.221 | [34] 0.103 | [35] 0.163 | [36] 0.129 | [37] 0.16 | [38] 0.0894 | [39] 0.273 | [40] 0.152 | [41] 0.274 | [43] 0.315 | [44] 0.115 | [45] 0.499 | [46] 0.123 | [47] 0.316 | [48] 0.102 | [49] 0.308 | [50] 0.108 | [51] 0.23 | [53] 0.103 | [54] 0.221 | [55] 0.282 | [56] 0.5 | [57] 0.154 | [58] 0.576 | [59] 0.507 | [60] 0.11 | [61] 0.265

CO/N=C1/CC(C)(C)Cc2c(-c3ccn(C(=O)Nc4cccc(Cl)c4)n3)sc(SC)c21
inactive: [1] 0.981 | [2] 0.965 | [3] 0.968 | [4] 0.969 | locus YBR160W, strain CDC28, hits give low values 0.964 | [5] 0.967 | locus YDL028C, strain MPS1, hits give low values 0.963 | [6] 0.975 | locus YDL108W, strain KIN28, hits give low values 0.959 | locus YDL132W, strain cdc53, hits give low values 0.967 | [7] 0.983 | [8] 0.973 | [9] 0.971 | [10] 0.974 | [11] 0.996 | [12] 0.993 | [13] 1 | locus YFL009W, strain cdc4, hits give low values 0.963 | [14] 0.978 | [15] 0.96 | [16] 1 | [17] 0.969 | [18] 1 | [19] 1.02 | [20] 1 | [22] 1.13 | [23] 1.1 | [24] 0.989 | [25] 0.972 | [26] 1.02 | locus YJL128C, strain PBS2, hits give low values 0.952 | [27] 0.996 | locus YJR016C, strain ILV3, hits give low values 0.97 | [28] 1.06 | [29] 1.1 | [30] 0.993 | [31] 0.98 | [32] 0.988 | [33] 0.968 | [34] 1.06 | [35] 0.968 | [36] 0.98 | [37] 1.02 | [38] 0.984 | [39] 0.977 | [40] 0.978 | [41] 0.97 | [42] 0.981 | [43] 0.983 | locus YNL161W, strain CBK1, hits give low values 0.977 | [44] 1.03 | locus YNL207W, strain RIO2, hits give low values 0.971 | [45] 0.969 | [46] 0.992 | [47] 0.966 | [48] 0.993 | [49] 0.98 | [50] 1.05 | [51] 0.984 | [52] 0.971 | [53] 1.02 | [54] 1.04 | [55] 1.02 | [56] 0.969 | [57] 1.13 | [58] 0.963 | [59] 0.975 | locus YPR111W, strain DBF20, hits give low values 0.962 | [60] 0.989 | [61] 0.977
active: [21] 1.16 [resistant]
